Some of the results follow. Activity calls are given as the source filed them.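 How the source made its calls: active means inhibition above the mean of stimulated solvent-only control wells plus 3 SD (cut at about 22% in these data); inactive means the rest.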
experiment: CNGC cAMP sensor activity inhibitors, counter-screen for NPY-Y1 potentiator/agonist project, cell-based, HEK293-CNG parental, membrane potential fluorescence, Y1 set (AID 1704); settings: isoproterenol cAMP, at 3.6 µM, active compounds read high;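 further: 0% = isoproterenol-stimulated DMSO wells and 100% = unstimulated DMSO wells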

SMILES | inhibition
COC(=O)c1ccc(NC(=O)CN(c2ccc(C)cc2)S(=O)(=O)c2c(C)n[nH]c2C)cc1 | 36.6% (active)
Cc1ccccc1NCC(=O)N/N=C\c1ccc([N+](=O)[O-])s1 | 33.8% (active)
O=C(Nc1ccccc1C(F)(F)F)c1cc(-c2ccc(O)cc2)on1 | -10.9% (inactive)
CN1C(=O)c2ccccc2C(C(=O)NCCCN2CCCC2)C1c1c[nH]c2ccccc12 (stereo unspecified) | -0.85% (inactive)
Cc1cccc(OCC(O)CN2CCN(CCN3C(=O)c4cccc5cccc(c45)C3=O)CC2)c1C (stereo unspecified) | 51.3% (active)
O=C(Nc1ccc2c(c1)CCC2)c1cccc(S(=O)(=O)Nc2ccccc2Cl)c1 | 7.5% (inactive)
CSc1nc(-c2ccco2)nn1C(=O)c1ccccc1Cl | 12.3% (inactive)
O=[N+]([O-])c1cc(Cl)cc(/C=N/NC(=S)Nc2cc(S(=O)(=O)N3CCOCC3)ccc2Cl)c1O | 66.5% (active)
N#Cc1ccc(C(=O)Nc2nc(-c3cccs3)c(C(=O)C(F)(F)F)s2)cc1 | -18.5% (inactive)
O=C(c1cccs1)N1CCN(C(=O)N2CCOCC2)CC1 | 1.33% (inactive)
O=C1/C(=C/c2coc3ccc(O)cc3c2=O)SC(=S)N1c1ccccc1 | 11.7% (inactive)
CC(=O)c1ccc(NC(=O)C2CC(=O)Nc3nc4ccccc4n32)cc1 (stereo unspecified) | 32.8% (active)
CC1=C/C(=N\OS(=O)(=O)c2ccccc2)C=CC1=O | 16.7% (inactive)
COC(=O)c1sc(-c2ccc(C(C)(C)C)cc2)cc1NC(=O)/C=C/C(=O)O | 24.5% (active)
CCn1c2ccccc2c2cc(NC(=O)Nc3ccc([N+](=O)[O-])cc3C)ccc21 | 16.4% (inactive)
COCCn1nnnc1C(c1ccccc1Cl)N1CCN(c2ccccc2OC)CC1 (stereo unspecified) | -5.71% (inactive)

Source: PubChem BioAssay AID1704 (The Scripps Research Institute Molecular Screening Center, 2009)
